For part of these data: Results with a measured potency or affinity are listed apart. Active and inactive are the calls of the source.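 How the source made its calls, unless noted: active means compound raising the membrane signal above positive-control mean plus 3 SD in both repeats, and a primary screen hit; inactive means the rest.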
Columns and labels:
[1] = test system: TRPC4 beta (transient receptor potential cation channel C4), mouse; assay: TRPC4 cation channel opening, retest – cell-based, Fluo4 calcium, HEK293 TRPC4beta/mu-opioid, duplicates, 10 µM, confirmation (AID 2426;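 active means fluorescence ratio normalized to control raised more than 50% in primary screen plus both repeat runs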;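 on activation: percent rise of integrated ratio over buffer wells lacking compound which define 0%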); settings: Fluo4 calcium fluorescence, at 10 µM; active compounds read high
[2] = test system: transient receptor potential cation channel C4 beta (TRPC4), mouse; assay: TRPC4 cation channel opening, second retest – cell-based, second round, Fluo4, HEK293 TRPC4beta/mu-opioid, 1 µM, confirmation (AID 2461;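 active means primary screen active and over 50% activation in each of two duplicate runs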;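 on activation: 0% = wells without test compound as baseline of integrated fluorescence ratio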); settings: Fluo4 calcium fluorescence, at 1 µM; active compounds read high
[3] = test system: TRPC4 (transient receptor potential cation channel C4 beta), mouse; assay: potentiation of DAMGO EC20 TRPC4 response – cell-based, second round, Fluo-4, HEK293 TRPC4beta/mu-opioid, 1 µM, confirmation (AID 2554;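 active means primary screen hit whose fluorescence ratio, in both repeats, exceeds the weak agonist control mean by 3 SD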); settings: DAMGO EC20, Fluo-4 calcium flux, at 1 µM; active compounds read high
[4] = test system: TRPC4 beta (transient receptor potential cation channel C4), mouse; assay: potentiation of DAMGO EC20 TRPC4 response – cell-based, Fluo-4, HEK293 TRPC4beta/mu-opioid, confirmation (AID 2555;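 active means primary screen hit whose calcium fluorescence ratio, in both repeats, exceeds the weak agonist control mean by 3 SD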); settings: DAMGO EC20, Fluo-4 calcium flux, at 10 µM; active compounds read high
[5] = molecular target: Short transient receptor potential channel 4 (Mus musculus) (UniProt Q9QUQ5); assay: blockers of DAMGO-evoked TRPC4 calcium flux – cell-based, Fluo4, HEK293 TRPC4beta/mu-opioid, confirmation (AID 2636;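 active means calcium signal cut by more than 3 SD below the full-agonist control yet still positive, in both repeats and the earlier primary screen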); settings: at 10 µM; active compounds read high
[6] = molecular target: Short transient receptor potential channel 4 (Mus musculus) (UniProt Q9QUQ5); assay: blockers of DAMGO-evoked TRPC4 calcium flux – cell-based, second round, Fluo4, HEK293 TRPC4beta/mu-opioid, 1 µM, confirmation (AID 2637;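 active means calcium signal ratio cut to more than 3 SD under the fully stimulated control mean yet still positive, in both repeats and the primary screen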); settings: at 1 µM; active compounds read high
[7] = molecular target: Short transient receptor potential channel 4 (Mus musculus) (UniProt Q9QUQ5); assay: potentiation of DAMGO-evoked TRPC4 calcium signal – cell-based, HEK293 TRPC4/mu-opioid, Fluo-4 calcium, EC20 DAMGO, dose response (AID 434941;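 active means earlier screen potentiator hit that boosts the TRPC4 ion channel at some dose, with a dose response; inactive means no potentiation, no dose response, or not a prior hit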;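 further: calcium entry triggered by an EC20 dose of DAMGO at the co-expressed mu-opioid receptor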)
[8] = molecular target: Short transient receptor potential channel 4 (Mus musculus) (UniProt Q9QUQ5); assay: block of DAMGO-driven TRPC4 calcium entry – cell-based, HEK293 TRPC4/mu-opioid, Fluo-4 calcium, dose response (AID 434942;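 active means primary screen inhibitor hit that blocks the TRPC4 channel at some tested dose, yielding a dose curve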)
[9] = molecular target: Short transient receptor potential channel 6 (Mus musculus) (UniProt Q61143); assay: TRPC6 blockade by TRPC4 inhibitor hits – cell-based, HEK293, membrane potential dye, duplicate, selectivity assay for TRPC4 inhibitor project, confirmation (AID 434948;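 active means active in primary screen and both duplicates, each dropping signal beyond three positive-control SD with fluorescence still positive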); settings: HEK293 TRPC6, membrane potential dye fluorescence, at 10 µM, stimulated with maximal-effect acetylcholine; active compounds read high
[10] = molecular target: Short transient receptor potential channel 6 (Mus musculus) (UniProt Q61143); assay: TRPC6 opening by TRPC4 activator hits – cell-based, HEK293, membrane potential dye, duplicate, selectivity assay for TRPC4 activator project, confirmation (AID 434950;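 active means membrane potential signal rise above negative control mean plus 3 SD in both duplicates, also active in the earlier TRPC4 screen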;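 on activation: 0% = buffer only wells and 100% = acetylcholine maximal-effect wells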); settings: HEK293 TRPC6, membrane potential fluorescence, at 10 µM; activation: active compounds read high; outcome: activation
[11] = molecular target: Short transient receptor potential channel 6 (Mus musculus) (UniProt Q61143); assay: positive modulators of mouse TRPC6 channel – HEK293 cells, membrane potential dye, duplicate, selectivity assay for TRPC4 potentiator project, confirmation (AID 434952); settings: HEK293 TRPC6, membrane potential dye fluorescence, at 10 µM, maximal acetylcholine added after compound; active compounds read high
[12] = molecular target: Short transient receptor potential channel 4 (Mus musculus) (UniProt Q9QUQ5); assay: calcium flux activators in TRPC4/5HT1a cells, counter-screen for TRPC4 activator project, cell-based, second counter screen, HEK293 TRPC4/5HT1a, Fluo-4 (AID 434977;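 active means calcium signal rise above buffer-control mean plus 5 SD in both duplicates, and also a hit in the primary screen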;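 on activation: plate controls were assay buffer for no effect and maximal serotonin response for full effect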); settings: Fluo-4 calcium flux, at 10 µM; active compounds read high
[13] = serotonin-gated TRPC4 signal block – cell-based, second counter screen, HEK293 TRPC4/5HT1a, Fluo-4, counter-screen for TRPC4 inhibitor project, confirmation (AID 434978;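 active means primary screen active whose calcium signal fell more than 3 SD beyond the full-serotonin control mean in both duplicate plates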;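 further: serotonin given first at submaximal then at maximal dose after compound preincubation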); settings: Fluo-4 calcium flux, at 10 µM, serotonin added to trigger calcium flux; active compounds read high
[14] = test system: TRPC4 (mouse), co-expressed with 5HT1a in HEK293; assay: enhancement of serotonin-evoked TRPC4 response – cell-based, second counter screen, HEK293 TRPC4/5HT1a, Fluo-4, counter-screen for TRPC4 potentiator project, confirmation (AID 434979;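 active means signal rise over 3 SD above mean of control wells given weak agonist, in both repeats and first screen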); settings: Fluo-4 calcium flux, at 10 µM, serotonin added at its EC20 dose; active compounds read high
[15] = nonspecific calcium rise without TRPC4 – cell-based, HEK293 mu-opioid receptor line, counter-screen for TRPC4 activator project, confirmation (AID 449723;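 active means hit in primary screen, with calcium signal over 5 SD above buffer well mean in both duplicates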;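 further: counter screen cells carry the mu-opioid receptor alone and lack TRPC4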); settings: HEK293 mu-opioid cells, Fluo-4 calcium fluorescence, at 10 µM; active compounds read high
[16] = nonspecific potentiation of DAMGO calcium response – cell-based, HEK293 mu-opioid receptor line, counter-screen for TRPC4 allosteric potentiator project, confirmation (AID 449724;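 active means calcium signal rise more than 3 SD above the low-dose agonist control mean, in both duplicate plates and the primary screen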); settings: HEK293 mu-opioid receptor cells, Fluo-4 calcium flux, at 10 µM, compound added before EC20 DAMGO stimulus; active compounds read high

Measured: activation

Short transient receptor potential channel 6 (Mus musculus), sequence (Q61143 whole entry, looked up): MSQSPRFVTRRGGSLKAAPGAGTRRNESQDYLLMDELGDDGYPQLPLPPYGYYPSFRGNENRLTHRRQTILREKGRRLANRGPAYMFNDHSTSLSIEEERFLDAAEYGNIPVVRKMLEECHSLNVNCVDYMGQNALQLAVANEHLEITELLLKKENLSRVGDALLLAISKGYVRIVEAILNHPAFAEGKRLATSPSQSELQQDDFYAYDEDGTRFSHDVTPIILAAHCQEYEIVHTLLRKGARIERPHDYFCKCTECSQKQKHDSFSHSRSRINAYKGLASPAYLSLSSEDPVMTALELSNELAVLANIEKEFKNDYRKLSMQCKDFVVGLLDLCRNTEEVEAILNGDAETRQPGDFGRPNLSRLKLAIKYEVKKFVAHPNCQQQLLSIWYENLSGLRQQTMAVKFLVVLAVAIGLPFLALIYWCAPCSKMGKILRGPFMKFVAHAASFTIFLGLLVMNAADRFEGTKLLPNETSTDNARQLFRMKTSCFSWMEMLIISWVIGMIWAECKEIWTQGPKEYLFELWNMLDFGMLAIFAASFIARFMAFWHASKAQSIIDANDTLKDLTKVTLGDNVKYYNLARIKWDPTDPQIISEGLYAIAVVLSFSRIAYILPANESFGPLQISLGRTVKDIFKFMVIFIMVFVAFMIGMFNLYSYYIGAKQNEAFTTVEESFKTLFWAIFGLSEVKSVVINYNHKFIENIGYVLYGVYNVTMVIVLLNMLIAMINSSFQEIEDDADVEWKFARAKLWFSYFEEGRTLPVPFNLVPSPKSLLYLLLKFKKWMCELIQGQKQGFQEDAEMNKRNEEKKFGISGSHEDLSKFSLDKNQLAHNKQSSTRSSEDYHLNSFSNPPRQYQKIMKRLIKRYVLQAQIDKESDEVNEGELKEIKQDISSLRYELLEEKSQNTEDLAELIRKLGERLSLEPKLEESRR
Short transient receptor potential channel 4 (Mus musculus), sequence (Q9QUQ5 whole entry, looked up): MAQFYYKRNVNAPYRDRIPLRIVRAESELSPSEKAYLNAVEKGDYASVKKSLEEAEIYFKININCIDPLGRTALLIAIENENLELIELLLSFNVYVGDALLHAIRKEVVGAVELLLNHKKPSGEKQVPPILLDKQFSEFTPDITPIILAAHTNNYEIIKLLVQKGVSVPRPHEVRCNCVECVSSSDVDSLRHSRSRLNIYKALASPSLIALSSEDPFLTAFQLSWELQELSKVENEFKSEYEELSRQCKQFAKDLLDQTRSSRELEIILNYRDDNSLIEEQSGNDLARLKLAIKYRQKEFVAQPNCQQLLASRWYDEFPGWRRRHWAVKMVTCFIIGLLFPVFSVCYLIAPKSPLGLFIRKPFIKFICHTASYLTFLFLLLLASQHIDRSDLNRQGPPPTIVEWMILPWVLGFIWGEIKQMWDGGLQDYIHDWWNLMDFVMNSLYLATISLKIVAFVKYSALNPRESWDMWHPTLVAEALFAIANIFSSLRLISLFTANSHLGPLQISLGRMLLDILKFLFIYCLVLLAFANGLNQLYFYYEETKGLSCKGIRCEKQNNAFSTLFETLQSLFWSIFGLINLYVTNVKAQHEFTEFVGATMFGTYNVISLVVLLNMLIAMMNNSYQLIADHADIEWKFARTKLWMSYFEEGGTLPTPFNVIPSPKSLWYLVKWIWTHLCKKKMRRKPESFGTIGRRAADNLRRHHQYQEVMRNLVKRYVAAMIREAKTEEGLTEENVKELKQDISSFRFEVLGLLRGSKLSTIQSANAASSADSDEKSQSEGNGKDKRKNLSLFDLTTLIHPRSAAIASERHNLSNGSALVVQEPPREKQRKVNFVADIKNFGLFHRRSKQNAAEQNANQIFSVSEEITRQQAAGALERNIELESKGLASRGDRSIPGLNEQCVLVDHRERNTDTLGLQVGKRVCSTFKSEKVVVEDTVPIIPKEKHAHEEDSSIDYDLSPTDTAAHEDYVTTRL

Cc1ccc(N2CCN(c3ccc(NCc4nc5ccccc5n4C)cc3)CC2)cc1
active: [1] 79%
inactive: all other assays above

OC(CNC1CCCc2ccccc21)COc1ccc2ccccc2c1 (stereo not given)
active: [1] 158% | [10] 55% | [12] 30.1%
inactive: all other assays above

CCCCN(CC)CCNC(=O)c1cc2c(C)nc3ccccc3c2o1
active: [1] 128% | [12] 42.6%
inactive: all other assays above

Cc1cc(NC(=O)CN2CCc3ccccc3C2)nc2c1c(=O)oc1ccccc12
inactive: all assays above

Cn1c(CN2CCN(c3cccc(Cl)c3)CC2)nc2ccccc21
active: [1] 119% | [10] 49%
inactive: all other assays above

Cc1ccc(C(=O)NNC(=S)NC(=O)c2ccc(Cl)cc2)cc1
active: [10] 29.5% | [12] 77.8%
inactive: all other assays above

O=C(c1c(F)cccc1F)N1CCN(c2ncc(Br)cn2)CC1
active: [1] 158% | [2] 86% | [10] 34% | [12] 68.5%
inactive: all other assays above

Cc1onc(-c2ccccc2)c1C(=O)NC(=S)NNC(=O)c1ccco1
active: [1] 142% | [10] 30.5% | [12] 51.5%
inactive: all other assays above

Cc1ccc(Sc2cc(C(=O)NCCN(C)C)c3ccccc3n2)cc1
active: [1] 91% | [12] 24.6%
inactive: all other assays above

Fc1ccc(-c2nnc(CN3CCN(c4ncc(C(F)(F)F)cc4Cl)CC3)o2)cc1
active: [1] 120% | [10] 35.5% | [12] 23.8%
inactive: all other assays above

Cc1ccccc1OCC(=O)NNC(=S)NC(=O)c1ccco1
active: [1] 103% | [10] 31.5% | [12] 42.5%
inactive: all other assays above

Cc1cc(C)c(CN2CCN(Cc3ccc(C)o3)C(CCO)C2)c(-n2cccn2)c1 (stereo not given)
active: [1] 75% | [10] 73%
inactive: all other assays above

CCOc1ccccc1CN1CCNC(=O)C1CC(=O)N(C)CCc1ccccn1 (stereo not given)
active: [1] 235% | [2] 76% | [10] 27% | [12] 72.6%
inactive: all other assays above

CCN(CC)CCSc1nc2ccc(OC)cc2[nH]1
active: [1] 90% | [2] 60% | [12] 31.6%
inactive: all other assays above

CCCN(CCC)CCNC(=S)Nc1ccc2nc3n(c(=O)c2c1)CCCCC3
active: [10] 47% | [12] 7.78%
inactive: all other assays above

Reference: PubChem BioAssay
